Experimental data as given in PubChem BioAssay AID1159580 (chemical genetic matrix, 2015).
About 2,000 (36%) of roughly 5,500 compounds were called active. Another 18% or so got no clear call; they are omitted. No stated cut-off is given here; in the data, active means normalized growth mostly below about 0.91 (no sharp cut-off); inconclusive means no clear call, values can overlap the other calls; inactive means mostly above about 0.92. The list shows a part of the results.

Experiment: chemical genetic growth profiling, strain panel (AID 1159580);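 further: tested at 20 µM; growth read once vehicle control cultures reached saturation at 30 °C; 1 = growth at the plate median or of vehicle wells; lower values mean less growth of the strain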
Settings: growth OD

Measured: normalized growth

N#C/C(=C\c1cccc(O)c1)C(=O)O
inactive: S. cerevisiae deletion strains, locus YJR075W, strain HOC1, hits give low values 0.98 | S. cerevisiae deletion strains, locus YKL009W, strain mrt4, hits give low values 0.989 | S. cerevisiae deletion strains, locus YKL068W, hits give low values 0.998 | S. cerevisiae deletion strains, locus YKL085W, strain MDH1 (second series), hits give low values 0.951 | S. cerevisiae deletion strains, locus YKL085W, strain MDH1, hits give low values 0.951 | S. cerevisiae deletion strains, locus YKL160W, strain elf1, hits give low values 0.977 | S. cerevisiae deletion strains, locus YKL190W, strain CNB1, hits give low values 0.99 | S. cerevisiae deletion strains, locus YKR001C, strain vps1, hits give low values 1 | S. cerevisiae deletion strains, locus YKR026C, strain gcn3, hits give low values 1 | S. cerevisiae deletion strains, locus YKR091W, strain srl3, hits give low values 0.976 | S. cerevisiae deletion strains, locus YLL001W, strain dnm1, hits give low values 1.03 | S. cerevisiae deletion strains, locus YLL026W, hits give low values 0.974 | S. cerevisiae deletion strains, locus YLL041C, strain sdh2, hits give low values 0.984 | S. cerevisiae deletion strains, locus YLR027C, strain aat2, hits give low values 0.985 | S. cerevisiae deletion strains, locus YLR039C, strain RIC1, hits give low values 1.01 | S. cerevisiae deletion strains, locus YLR058C, strain SHM2, hits give low values 0.979 | S. cerevisiae deletion strains, locus YLR102C, strain apc9, hits give low values 0.988 | S. cerevisiae deletion strains, locus YLR113W, strain HOG1, hits give low values 0.971 | S. cerevisiae deletion strains, locus YLR221C, strain rsa3, hits give low values 1.02 | S. cerevisiae deletion strains, locus YLR258W, strain gsy2, hits give low values 0.977 | S. cerevisiae deletion strains, locus YLR262C, strain YPT6 (second series), hits give low values 0.974 | S. cerevisiae deletion strains, locus YLR262C, strain YPT6, hits give low values 0.957 | S. cerevisiae deletion strains, locus YLR268W, strain sec22, hits give low values 0.987 | S. cerevisiae deletion strains, locus YLR320W, strain mms22, hits give low values 1.03 | S. cerevisiae deletion strains, locus YLR330W, strain CHS5, hits give low values 0.989 | S. cerevisiae deletion strains, locus YLR342W, strain FKS1 (second series), hits give low values 1.09 | S. cerevisiae deletion strains, locus YLR342W, strain FKS1, hits give low values 0.99 | S. cerevisiae deletion strains, locus YLR357W, strain rsc2, hits give low values 0.988 | S. cerevisiae deletion strains, locus YLR370C, strain arc18, hits give low values 0.978 | S. cerevisiae deletion strains, locus YLR371W, strain rom2, hits give low values 1 | S. cerevisiae deletion strains, locus YLR384C, strain iki3, hits give low values 0.991 | S. cerevisiae deletion strains, locus YLR418C, strain cdc73, hits give low values 0.964 | S. cerevisiae deletion strains, locus YML016C, strain PPZ1, hits give low values 1 | S. cerevisiae deletion strains, locus YML032C, strain rad52, hits give low values 1.02 | S. cerevisiae deletion strains, locus YML120C, strain ndi1, hits give low values 0.992 | S. cerevisiae deletion strains, locus YML124C, strain tub3, hits give low values 1 | S. cerevisiae deletion strains, locus YMR058W, strain fet3, hits give low values 0.997 | S. cerevisiae deletion strains, locus YMR078C, strain ctf18, hits give low values 0.996 | S. cerevisiae deletion strains, locus YMR125W, strain sto1, hits give low values 0.991 | S. cerevisiae deletion strains, locus YMR129W, hits give low values 0.964 | S. cerevisiae deletion strains, locus YMR205C, strain PFK2, hits give low values 1.02 | S. cerevisiae deletion strains, locus YMR223W, strain ubp8, hits give low values 1.05 | S. cerevisiae deletion strains, locus YMR231W, strain pep5, hits give low values 0.991 | S. cerevisiae deletion strains, locus YMR263W, strain SAP30, hits give low values 0.979 | S. cerevisiae deletion strains, locus YMR307W, strain GAS1, hits give low values 1.08 | S. cerevisiae deletion strains, locus YNL067W, strain RPL9B, hits give low values 0.989 | S. cerevisiae deletion strains, locus YNL071W, strain lat1, hits give low values 0.997 | S. cerevisiae deletion strains, locus YNL128W, strain TEP1, hits give low values 0.928 | S. cerevisiae deletion strains, locus YNL153C, strain GIM3, hits give low values 0.984 | S. cerevisiae deletion strains, locus YNL183C, strain NPR1, hits give low values 0.915 | S. cerevisiae deletion strains, locus YNL209W, strain ssb2, hits give low values 1 | S. cerevisiae deletion strains, locus YNL233W, strain BNI4, hits give low values 1.01 | S. cerevisiae deletion strains, locus YNL248C, strain rpa49, hits give low values 0.963 | S. cerevisiae deletion strains, locus YNL250W, strain rad50, hits give low values 0.991 | S. cerevisiae deletion strains, locus YNL271C, strain bni1, hits give low values 1.01 | S. cerevisiae deletion strains, locus YNL298W, strain CLA4, hits give low values 1 | S. cerevisiae deletion strains, locus YNL307C, strain MCK1, hits give low values 1.03 | S. cerevisiae deletion strains, locus YNL322C, strain KRE1 (second series), hits give low values 0.952 | S. cerevisiae deletion strains, locus YNL322C, strain KRE1, hits give low values 0.979 | S. cerevisiae deletion strains, locus YNR049C, strain mso1, hits give low values 0.961 | S. cerevisiae deletion strains, locus YNR052C, strain pop2, hits give low values 0.995 | S. cerevisiae deletion strains, locus YOL006C, strain TOP1, hits give low values 0.975 | S. cerevisiae deletion strains, locus YOL012C, strain htz1 1.3 | S. cerevisiae deletion strains, locus YOL147C, strain pex11, hits give low values 0.994 | S. cerevisiae deletion strains, locus YOR001W, strain rrp6, hits give low values 1.02 | S. cerevisiae deletion strains, locus YOR061W, strain CKA2, hits give low values 0.96 | S. cerevisiae deletion strains, locus YOR069W, strain VPS5, hits give low values 0.997 | S. cerevisiae deletion strains, locus YOR070C, strain gyp1, hits give low values 0.993 | S. cerevisiae deletion strains, locus YOR080W, strain dia2, hits give low values 0.984 | S. cerevisiae deletion strains, locus YOR083W, strain WHI5, hits give low values 0.916 | S. cerevisiae deletion strains, locus YOR106W, strain vam3, hits give low values 0.924 | S. cerevisiae deletion strains, locus YOR136W, strain idh2, hits give low values 1.01 | S. cerevisiae deletion strains, locus YOR144C, strain elg1, hits give low values 0.989 | S. cerevisiae deletion strains, locus YOR184W, strain ser1, hits give low values 1.06 | S. cerevisiae deletion strains, locus YOR231W, strain MKK1, hits give low values 0.973 | S. cerevisiae deletion strains, locus YOR265W, strain rbl2, hits give low values 0.964 | S. cerevisiae deletion strains, locus YOR270C, strain vph1, hits give low values 0.997 | S. cerevisiae deletion strains, locus YOR290C, strain snf2, hits give low values 0.967 | S. cerevisiae deletion strains, locus YOR316C, strain cot1, hits give low values 0.986 | S. cerevisiae deletion strains, locus YPL051W, strain arl3, hits give low values 0.981 | S. cerevisiae deletion strains, locus YPL055C, strain LGE1, hits give low values 0.96 | S. cerevisiae deletion strains, locus YPL078C, strain atp4, hits give low values 0.991 | S. cerevisiae deletion strains, locus YPL106C, strain sse1, hits give low values 0.961 | S. cerevisiae deletion strains, locus YPL240C, strain hsp82, hits give low values 0.986 | S. cerevisiae deletion strains, locus YPL241C, strain CIN2, hits give low values 0.987 | S. cerevisiae deletion strains, locus YPL256C, strain CLN2, hits give low values 0.977 | S. cerevisiae deletion strains, locus YPR119W, strain clb2, hits give low values 0.987 | S. cerevisiae deletion strains, locus YPR141C, strain kar3, hits give low values 0.975 | S. cerevisiae deletion strains, locus YPR163C, strain tif3, hits give low values 0.998 | S. cerevisiae deletion strains, locus YPR167C, strain met16, hits give low values 0.981 | S. cerevisiae deletion strains, strain wtn01, hits give low values 0.98 | S. cerevisiae strains, strain wild type, hits give low values 1.02
